Screens: PubChem BioAssay, Johns Hopkins Ion Channel Center
Hits are enriched below; roughly 1.6% of the tested compounds scored in any of these assays.
KCNQ2 enhance = KCNQ2 (rat) channel potentiation. O88943. CHO-K1 KCNQ2, FluxOR thallium flux fluorescence; stronger effect = higher value. B-score at 10 µM. 0.54% of 310,000 active. AID 2239;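 active = fluorescence ratio B-score at least 3 SD of library B-scores, with initial fluorescence B-score within 3 of them, cut at about 5.3 in these data; same plate scores as AID 2156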;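 note: B-score of peak minus minimum over baseline fluorescence ratio after K+ and Tl+ stimulus; positive B-score means potentiation of KCNQ2 with more thallium influx and brighter signal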
Target sequence (O88943 whole entry, looked up): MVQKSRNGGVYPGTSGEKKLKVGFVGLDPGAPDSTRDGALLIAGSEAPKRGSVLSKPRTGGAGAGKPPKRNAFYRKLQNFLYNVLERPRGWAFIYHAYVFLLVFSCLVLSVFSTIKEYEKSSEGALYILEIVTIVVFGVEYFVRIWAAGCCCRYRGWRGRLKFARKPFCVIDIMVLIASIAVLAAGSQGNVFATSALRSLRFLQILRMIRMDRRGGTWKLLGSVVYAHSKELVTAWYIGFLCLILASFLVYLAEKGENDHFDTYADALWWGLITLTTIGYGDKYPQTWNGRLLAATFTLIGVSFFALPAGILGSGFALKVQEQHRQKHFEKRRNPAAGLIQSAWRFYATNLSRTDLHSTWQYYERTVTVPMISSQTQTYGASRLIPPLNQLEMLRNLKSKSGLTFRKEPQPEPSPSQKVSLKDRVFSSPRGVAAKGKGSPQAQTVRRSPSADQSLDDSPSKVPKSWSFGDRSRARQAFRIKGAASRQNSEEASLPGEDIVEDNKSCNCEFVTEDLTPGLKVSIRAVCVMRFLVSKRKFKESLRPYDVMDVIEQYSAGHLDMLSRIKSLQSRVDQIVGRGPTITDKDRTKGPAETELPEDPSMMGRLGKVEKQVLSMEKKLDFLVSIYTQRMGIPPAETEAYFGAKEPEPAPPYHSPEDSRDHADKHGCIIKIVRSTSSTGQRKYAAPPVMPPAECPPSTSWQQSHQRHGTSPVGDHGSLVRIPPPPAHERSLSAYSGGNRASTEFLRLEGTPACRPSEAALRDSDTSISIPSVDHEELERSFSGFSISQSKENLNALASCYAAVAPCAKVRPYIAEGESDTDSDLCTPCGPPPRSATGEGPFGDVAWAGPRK
KCNQ2 block = inhibitors of rat KCNQ2 potassium channel | O88943 | CHO-K1 KCNQ2, FluxOR thallium flux, 20 min; stronger effect = lower value | B-score at 10 µM | 1.1% of 310,000 active;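 active = fluorescence ratio B-score at most minus 3 library SDs, with starting brightness B-score within 2 library SDs, cut at about -5.5 in these data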
Kir21 conf inh = confirmation of mouse Kir2.1 potassium channel inhibitors; shares compounds with KCNQ2 enhance; Kir2.1-expressing cells, FluxOR thallium flux fluorescence; stronger effect = lower value; Tl flux remaining, % of negative control (stronger effect = lower value), % at 10 µM; 41% of 2,300 active; AID 2032;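 active = Primary-screen hit whose thallium flux fell at least 3 control SD below untreated wells in both duplicates, with normal baseline fluorescence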;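 note: 0% = blank wells without stimulus and 100% = stimulated no-compound controls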
HEK293 ctr = parental HEK293 activity in Kir2.1 inhibitor counter-screen. 19% of 2,300 active. parental HEK293 cells, FluxOR thallium flux fluorescence; 0% = unstimulated blank wells. shares compounds with KCNQ2 enhance. FluxOR signal as % of negative control (100 = no effect), % at 10 µM. AID 2105;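 active = dye signal at least 3 control SD above or below untreated wells in both duplicates, raw fluorescence within 3, either direction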;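 note: percent is based on the flux ratio of peak minus minimum fluorescence over baseline F0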
CHO-K1 ctr = alters thallium flux in parental CHO-K1 cells, KCNQ2 counter-screen. shares compounds with KCNQ2 enhance. FluxOR thallium flux fluorescence; zero = vehicle mean+3SD, 100% = vehicle-minus-blank window. activity increase over 3SD of controls, % at 10 µM. 43% of 1,200 active. AID 2282;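 active = signal rise of at least 3 SD above the untreated control mean, in both duplicate wells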;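 note: counter screen of KCNQ2 potentiator hits so any rise reflects channel-independent effects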
KCNQ1 sel pot = selectivity of KCNQ2 potentiators: effect on human KCNQ1 | shares compounds with KCNQ2 enhance | CHO KCNQ1 stable, FluxOR thallium flux fluorescence; beyond 3SD, as % of vehicle-control signal | activation over 3SD threshold, % at 10 µM | 28% of 1,200 active | AID 2283;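 active = fluorescence ratio rise of at least 3 SD of vehicle wells above their mean, in both replicate wells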;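 note: 0% = vehicle mean plus 3 SD and 100% = vehicle minus unstimulated blank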
KCNQ2 pot confirm = confirmation of rat KCNQ2 potassium channel potentiators; shares compounds with KCNQ2 enhance; CHO-KCNQ2 cells, FluxOR thallium flux fluorescence; potentiation, less the hit threshold, % at 10 µM; 68% of 1,200 active; AID 2287;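 active = fluorescence ratio rising 3 SD or more over the vehicle control mean in both replicates, plus primary screen hit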;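 note: peak minus minimum thallium fluorescence divided by baseline after K/Tl stimulus; 0% = vehicle mean plus 3 SD and 100% = vehicle minus unstimulated blank difference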
Kir21 spec = mouse Kir2.1 off-target activity of KCNQ2 potentiators; 2% of 1,200 active; activity over 3SD threshold, % at 10 µM; HEK293 Kir2.1, FluxOR thallium flux fluorescence; shares compounds with KCNQ2 enhance; AID 2345;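 active = fluorescence ratio rise of at least 3 SD above the vehicle-control mean, seen in both replicates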;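 note: 0% = vehicle mean plus 3 SD and 100% = vehicle minus no-stimulus blank window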
KCNQ2 W236L MoA = rat KCNQ2 W236L mutant potentiation by KCNQ2 potentiators | shares compounds with KCNQ2 enhance | current increase over 3SD of negative controls (%), stronger effect = higher value, % at 25 µM | 10% of 940 active | CHO KCNQ2-W236L, automated patch clamp current;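 active = current increase at least 3 SD of the untreated controls above them in both duplicate recordings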
An asterisk follows results filed as active; i = inactive; nt = not tested or not shown.

SMILES	KCNQ2 enhance	KCNQ2 block	Kir21 conf inh	HEK293 ctr	CHO-K1 ctr	KCNQ1 sel pot	KCNQ2 pot confirm	Kir21 spec	KCNQ2 W236L MoA
CCn1c(=S)[nH]c2sc3c(c2c1=O)CCCC3	16*	i	i	393%*	40*	-16	60*	-4	i
CC(C)CC(=O)Nc1nnc(SCC(=O)NCc2ccc3c(c2)OCO3)s1	nt	i	nt	nt	nt	nt	nt	nt	nt
Cc1ccccc1NC1=C/C(=N\S(=O)(=O)c2ccc(C(=O)O)cc2)c2ccccc2C1=O	7.2*	i	i	i	-10	-14	8.9*	-6	16%*
C/C(=N\NC(=O)c1cc2ccccc2cc1O)c1cccs1	7.7*	i	i	i	102*	-13	-13	-26	nt
CC(=O)OC1c2ccccc2C(=O)N1Cc1ccccc1 (configuration not stated)	0.15	i	nt	nt	nt	nt	nt	nt	nt
O=C(CSc1nnc(-c2ccccc2F)n1C1CC1)Nc1cccnc1Cl	0.01	i	nt	nt	nt	nt	nt	nt	nt
CC(=O)Nc1ccc(S(=O)(=O)Nc2ccc3c(c2)C(=O)OC3)cc1	nt	i	nt	nt	nt	nt	nt	nt	nt
CC(C)c1nc(SCC(=O)N2CCCCCC2)c2c(=O)n(C)c(=O)n(C)c2n1	17*	i	i	i	6.8*	-11	54*	-20	i
COc1ccc(-c2cc(CC3(C(=O)O)CCN(C(=O)OC(C)(C)C)CC3)on2)c(OC)c1	nt	i	nt	nt	nt	nt	nt	nt	nt
O=C(Nc1cccc(O)c1)c1cc(-c2ccccc2Cl)on1	0.73	i	nt	nt	nt	nt	nt	nt	nt
CC(C)c1nnc(NC(=O)c2nc(S(=O)(=O)Cc3ccc(F)cc3)ncc2Cl)s1	11*	i	i	i	-3	-14	58*	-48	28%*
COc1ccc(NC(=O)CN(C)C(=O)c2cn(-c3ccccc3)nc2-c2cccnc2)cc1	nt	i	nt	nt	nt	nt	nt	nt	nt
O=S(=O)(c1ccccc1F)N1CCCc2ccccc21	0.02	i	60%*	i	nt	nt	nt	nt	nt
Cc1cccc(OCC(O)Cn2c(=N)n(Cc3ccccc3)c3ccccc32)c1 (configuration not stated)	nt	i	32%*	i	nt	nt	nt	nt	nt
CCc1n[nH]c(=S)n1/N=C/c1cc(OC)cc([N+](=O)[O-])c1O	0.17	i	nt	nt	nt	nt	nt	nt	nt
Cc1cc(/C=N/NC(=O)c2cc3ccccc3o2)c(C)n1C	nt	i	nt	nt	nt	nt	nt	nt	nt
O=C(Nc1ccc(C(=O)O)cc1)/C(=C\c1ccccc1)NC(=O)c1ccco1	0.24	i	nt	nt	nt	nt	nt	nt	nt
O=C(OC(C(=O)NC1CCCC1)c1ccccn1)c1cccs1 (configuration not stated)	nt	i	nt	nt	nt	nt	nt	nt	nt
CCCCn1c(N)c(N(CC)C(=O)c2cc3c(s2)CCCCC3)c(=O)[nH]c1=O	nt	i	nt	nt	nt	nt	nt	nt	nt
CCN(CC)CCCCN1c2ccccc2Sc2ccccc21	nt	i	44%*	i	nt	nt	nt	nt	nt
Cc1[nH]c2ccccc2c1C(=O)C(=O)N1CCN(c2cccc(Cl)c2)CC1	0.1	i	nt	nt	nt	nt	nt	nt	nt
Cn1nnc2ccccc2c1=O	1.6	i	nt	nt	nt	nt	nt	nt	nt
CCN(CC)CCNC(=O)CCc1c(C)nc2c(c(C)nn2-c2ccc(C)cc2)c1C	nt	i	nt	nt	nt	nt	nt	nt	nt
CCCOc1cc(N(CC)CC)ccc1/C=C(/C#N)c1nc2ccc(C)cc2[nH]1	nt	i	nt	nt	nt	nt	nt	nt	nt
O=C(CCC(=O)N1CCc2ccccc2C1)NCCc1ccc(Cl)cc1	nt	i	nt	nt	nt	nt	nt	nt	nt
SMILES	KCNQ2 enhance	KCNQ2 block	Kir21 conf inh	HEK293 ctr	CHO-K1 ctr	KCNQ1 sel pot	KCNQ2 pot confirm	Kir21 spec	KCNQ2 W236L MoA
CCOC(=O)N1CCN(C(=O)COC(=O)C2CCN(S(=O)(=O)c3c(Cl)cccc3Cl)CC2)CC1	1.7	i	nt	nt	nt	nt	nt	nt	nt
CCN(CC)c1ccc(NC(=O)c2ccco2)cc1	2.4	i	nt	nt	nt	nt	nt	nt	nt
CCOC(=O)Nc1c(O)ccc2oc(C)c(-c3ccccc3)c12	3.3	i	28%*	i	nt	nt	nt	nt	nt
CN1CCN(CC#CCn2c3ccccc3c3ccccc32)CC1	nt	i	32%*	i	nt	nt	nt	nt	nt
N=c1c(S(=O)(=O)c2ccc(Br)cc2)cc2c(=O)n3ccccc3nc2n1C1CCCCC1	nt	i	nt	nt	nt	nt	nt	nt	nt
CCOc1ccc(NS(=O)(=O)c2cc3c4c(c2)C(C)C(=O)N4CCC3)cc1 (configuration not stated)	0.41	i	nt	nt	nt	nt	nt	nt	nt
COC(=O)c1ccccc1S(=O)(=O)N1CCCC(c2nc3c(nnn3Cc3ccc(C)cc3)c(=O)[nH]2)C1 (configuration not stated)	nt	i	nt	nt	nt	nt	nt	nt	nt
CCN(CCCn1c(=S)[nH]c2ncccc2c1=O)c1ccccc1	19*	i	i	i	-20	-39	14*	-25	i
COC(=O)C(NC(C)=O)(Nc1nc(C)cs1)C(F)(F)F (configuration not stated)	nt	i	nt	nt	nt	nt	nt	nt	nt
O=CN1CCCN(Cc2nc(-c3cccc(Cl)c3)no2)CC1	0.06	i	nt	nt	nt	nt	nt	nt	nt
CCOc1ccccc1Nc1ccnc2cc(Cl)ccc12	0.02	i	nt	nt	nt	nt	nt	nt	nt
O=C(c1cc2nc(-c3ccccc3)cc(-c3ccccc3)n2n1)N1CCN(C(=O)c2ccco2)CC1	nt	i	nt	nt	nt	nt	nt	nt	nt
COc1ccc(C(OCC(O)CNCCc2ccccc2)c2ccc(OC)cc2)cc1 (configuration not stated)	nt	i	44%*	i	nt	nt	nt	nt	nt
O=C(N/N=C/c1cccc(C(F)(F)F)c1)C1CCN(c2ncc(C(F)(F)F)cc2Cl)CC1	nt	i	nt	nt	nt	nt	nt	nt	nt
CC(C)Cc1ccccc1S(N)(=O)=O	nt	i	nt	nt	nt	nt	nt	nt	nt
CCOc1c(Cl)cc(CNCC(C)C)cc1OC	0.97	i	nt	nt	nt	nt	nt	nt	nt
COCCN=C1N[C@@H](c2ccccc2)C(C(=O)OC)=C(C)N1Cc1ccccc1	nt	i	nt	nt	nt	nt	nt	nt	nt
CCC(C)c1ccccc1OCCCNC1CCCC1 (configuration not stated)	1.3	i	63%*	i	nt	nt	nt	nt	nt
COc1ccc(CNCCC(c2ccc(OC(C)C)cc2)c2ccccc2OC)cc1 (configuration not stated)	nt	i	29%*	i	nt	nt	nt	nt	nt
COc1ccccc1NC(=O)c1cc(C)nc2ccccc12	nt	i	nt	nt	nt	nt	nt	nt	nt
N#Cc1ccc(-c2nc3cc(Cl)ccc3c(=O)n2O)cc1	4.7	i	nt	nt	nt	nt	nt	nt	nt
OCC1(Cc2ccc(F)cc2F)CCCN(Cc2ccc(Cl)cc2)C1 (configuration not stated)	nt	i	56%*	i	nt	nt	nt	nt	nt
CCN(CC)c1ccc(NC(=O)c2cccc(F)c2)c(C)c1	17*	i	i	i	-12	-8	49*	-25	i
C/C(=N\NC(=O)c1cc2ccccc2cc1O)c1cc2ccccc2o1	21*	i	i	452%*	93*	-9	69*	-18	i
